# Screening results: PubChem BioAssay, National Center for Advancing Translational Sciences (NCATS)
# A selection: hits, their analogues and other compounds. The true share with any hit is near 9.2%.
# ELG1 genotoxic – qHTS screen for small molecules that induce genotoxicity in human embryonic kidney (HEK293T) cells expressing luciferase-tagged ELG1; HEK293T ELG1-luciferase reporter, luminescence, 16 h; Potency, µM (series often up to 46 µM), inactives show top-dose activity change, positive = activation, actives largely listed as activators; 330,000 tested, 1.3% active; further: % of control where 0% means no effect; nearly all actives have a fitted effect of over 60% in size
#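 Reporter readout depends on ELG1 protein level, which increases with genetic stress. After 16 hr compound exposure at 37 °C, luciferase activity was quantified using ONE-Glo.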
# FLuc modulator – qHTS profiling assay for firefly luciferase inhibitor/activator using purifed enzyme and Km concentrations of substrates (counterscreen for miR-21 project); Luciferin 4-monooxygenase (Photinus pyralis), P08659; purified FLuc, Km substrates, luminescence inhibition; Potency, µM (titrated, usually from 57.5 µM), for inactives: top-dose activity change, negative = inhibition, usual class: inhibitors; 360,000 tested, 6.9% active; AID 588342, 2011;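 further: plate controls were vehicle for no effect and reference inhibitor for full effect; nearly all actives have a fitted effect of over 55% in size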
# Target sequence (P08659 whole entry, looked up): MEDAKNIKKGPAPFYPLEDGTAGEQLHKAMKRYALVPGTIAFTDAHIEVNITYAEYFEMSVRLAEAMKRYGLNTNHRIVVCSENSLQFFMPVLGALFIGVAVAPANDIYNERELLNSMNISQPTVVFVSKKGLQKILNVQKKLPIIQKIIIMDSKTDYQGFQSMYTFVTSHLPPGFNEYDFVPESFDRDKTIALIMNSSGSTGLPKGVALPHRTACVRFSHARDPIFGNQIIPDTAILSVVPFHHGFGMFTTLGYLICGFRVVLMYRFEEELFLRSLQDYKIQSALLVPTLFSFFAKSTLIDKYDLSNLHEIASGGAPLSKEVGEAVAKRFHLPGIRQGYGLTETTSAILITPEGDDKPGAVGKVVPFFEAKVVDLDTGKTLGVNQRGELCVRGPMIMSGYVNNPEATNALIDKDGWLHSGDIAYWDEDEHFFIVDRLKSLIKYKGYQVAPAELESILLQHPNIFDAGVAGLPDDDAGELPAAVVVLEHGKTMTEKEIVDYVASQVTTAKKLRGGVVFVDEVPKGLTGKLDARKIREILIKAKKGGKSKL
#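 Purified P. pyralis luciferase, 10 nM final, with Km-level 10 uM D-luciferin and 10 uM ATP in 50 mM Tris acetate pH 7.5, 10 mM Mg acetate, 0.01% Tween-20, 0.05% BSA; 6-point qHTS titration about 60 µM downward; luminescence read.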
# NPC1 promoter act – qHTS Assay for NPC1 Promoter Activators; 320,000 tested, 2.4% active; Huh7 NPC1 promoter luciferase reporter, 24 h; Potency, µM (titrated, usually from 9.22 µM), for inactives: at the top dose activation, hits mostly activators; AID 485313, 2010; further: % of control where 0% means no effect; nearly all actives have a fitted effect of over 60% in size
#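 Compounds in DMSO were transferred onto Huh7 NPC1-luciferase reporter cells pre-incubated 2 h; after 24 h at 37 °C, Amplite reagent was dispensed and luminescence recorded 10 min later.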
# Rab9 promoter act – qHTS Assay for Rab9 Promoter Activators; Potency, µM (top dose mostly 9.22 µM), without a hit: top-dose activation, negative = inhibition, usual class: activators; 320,000 tested, 2.8% active; Huh7 Rab9 promoter-luciferase reporter, luminescence, 24 h; further: % of control where 0% means no effect; nearly all actives have a fitted effect of over 60% in size
#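 Huh7 reporter line, Rab9 promoter upstream of luciferase. Compound exposure 24 h at 37 °C in reduced-serum medium with 10% FBS. Read-out: luminescence.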
# ELG1 DNA repair – qHTS screen for small molecules that inhibit ELG1-dependent DNA repair in human embryonic kidney (HEK293T) cells expressing luciferase-tagged ELG1; HEK293T ELG1-luciferase reporter, luminescence, 16 h; DNA damage induced by 5-fluorouridine; Potency, µM (top dose mostly 46.1 µM), for inactives: at the top dose activity change, negative = inhibition, hits mostly inhibitors; 330,000 tested, 2.3% active; further: on the % scale 0 is the no-effect control and ±100 the full control effect; nearly all actives have a fitted effect of over 55% in size
#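 HEK293T cells expressing luciferase-tagged ELG1 (2,000/well) received 5-Fluorouridine plus compound or DMSO for 16 hr at 37 °C. Luciferase was read by ONE-Glo luminescence after 30 min at room temperature.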
# SMN2 splice up – qHTS Assay for Enhancers of SMN2 Splice Variant Expression; HEK293 SMN2-luciferase splicing reporter, luminescence, 30-36 h; 210,000 tested, 2.8% active; Potency, µM (titrated, usually from 46.1 µM), inactives show at the highest dose activity change, positive = activation, actives largely listed as activators; further: % of control where 0% means no effect; nearly all actives have a fitted effect of over 55% in size
#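 HEK293 cells carry an SMN2 minigene-luciferase reporter in which exon 7 inclusion puts luciferase in frame. Cells were seeded at 2000 cells/well, attached for 10-12 hours, then exposed to compounds for 30-36 hours at 37C before ONE-Glo luminescence.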
# * hit, by the source's call; u = inconclusive; x = no result shown; [ ] = remark or other dose. The call rests on the fitted dose curve; in most records, active means well fitted curve in the direction sought with a large enough effect; inconclusive means small, poorly fitted or top-dose-only effect, or another doubt; inactive means no such curve, though single readings can be large; an effect the other way counts as inactive or inconclusive. Potency means the concentration at half of the fitted maximal effect.
SMILES,ELG1 genotoxic,FLuc modulator,NPC1 promoter act,Rab9 promoter act,ELG1 DNA repair,SMN2 splice up
Cc1ccc(-c2nnc3ccc(SCC(=O)N4CCCc5ccccc54)nn23)cc1,-7.4%,0.5%,-3.0%,-8.3%,18.4µM*,2.7%
CN1CC2([N+](=O)[O-])CC=C(OCCO)C([N+](=O)[O-])(C1)C2 (stereo not given),0.6%,0.2%,0.3%,-3.7%,14.1%,2.7%
O=C(Cc1ccc([N+](=O)[O-])cc1)NCc1ccccc1Cl,1.0%,-12.1%,0.6%,-1.1%,13.7%,5.6%
CCOc1ccc(NS(=O)(=O)c2ccc(C(=O)N(C)Cc3cccc(OC)c3OC)cc2)cc1,-12.2%,-0.6%,2.1%,-7.8%,16.4µM*,x
COc1ccccc1C(=O)N/N=C/c1ccc2c(c1)OCO2,u,10.7µM*,2.82µM*,u,u,x
Fc1ccccc1Nc1nc2ccccc2o1,2.06µM*,1.51µM*,0.708µM*,0.398µM*,u,x
O=C(OCCN1CCOCC1)c1ccc2c(c1)OCCO2,x,23.9µM*,x,x,x,u
CCN1CCc2c(sc(NC(=O)c3ccc(S(=O)(=O)N4CCCCCC4)cc3)c2C(=O)NC)C1,6.1%,3.0%,-1.9%,-8.9%,-0.7%,x
O=C(N/N=C/c1cccc(OC2CSC2)c1)c1ccccc1O,2.2%,6.75µM*,9.6%,11.5%,u,9.2%
CC(=O)Oc1ccc(-c2nc3ccccc3c(=O)o2)cc1,-2.5%,9.53µM*,-5.3%,1.1%,7.5%,x
Cc1ccc(S(=O)(=O)Nc2nc3ccccc3nc2Nc2cccc(S(=O)(=O)N3CCCC3)c2)cc1,-20.0%,u,-8.0%,-12.4%,20.6µM*,-63.1%
O=C(/C=C/c1ccccc1)Nc1cccnc1Cl,18.3µM*,12µM*,2.24µM*,2.24µM*,u,x
Cn1c(C(=O)NCc2ccc(F)cc2)cc2cc(S(=O)(=O)N3CCCCC3)ccc21,x,-0.6%,x,x,x,x
COc1ccc(N(C)S(=O)(=O)c2cccc(C(=O)OC(C(=O)Nc3cc(C)cc(C)c3)c3ccccc3)c2)cc1 (stereo not given),-1.8%,5.7%,12.4%,-1.7%,-4.2%,15.8µM*
CCc1cccc(-n2c(=O)c3cccnc3n2CC(=O)NCc2ccc(C)cc2)c1,x,-9.7%,x,x,x,x
COCCn1c(SCc2ccc(C(=O)OC)o2)nc2cc(Cl)ccc2c1=O,-1.4%,-1.2%,0.7%,3.55µM*,u,-9.1%
Cc1cc(OCC(=O)Nc2ccc(N3CCCC3)cc2)cc(C)c1Cl,-3.1%,1.8%,-1.5%,2.5%,-5.2%,-11.2%
Cc1ccc(-c2nc3ccccc3c(=O)o2)cc1,u,4.26µM*,u,3.16µM*,u,x
COc1cc(Nc2nc(SCc3ccccc3Cl)nc3ccccc23)cc(OC)c1,x,-5.7%,x,x,x,x
C=CCSc1n[nH]c(-c2ccccc2)n1,u,u,27.8%,27.9%,u,16.5%
Cc1nn(-c2ccc(Br)cc2)c(=O)c2ccccc12,22.5%,8.49µM*,u,2.82µM*,u,x
COc1ccc(NS(=O)(=O)c2ccc(-c3coc(C)n3)cc2)cc1OC,11.9%,-5.5%,-31.1%,-45.6%,0.411µM*,x
CCc1nc2ccc(C(=O)Nc3cccc(C(C)=O)c3)cc2nc1CC,-1.0%,u,10.3%,-4.0%,18.4µM*,x
CC(C)Oc1ccc(-c2cc(C(=O)NCCN3CCOCC3)c3ccccc3n2)cc1,5.6%,1.51µM*,u,25.1%,u,29.0%
COc1ccc(-c2cn3nc(N4CCCC(C(=O)Nc5ccc(C)c(C)c5)C4)sc3n2)cc1 (stereo not given),x,-16.7%,x,x,x,x
SMILES,ELG1 genotoxic,FLuc modulator,NPC1 promoter act,Rab9 promoter act,ELG1 DNA repair,SMN2 splice up
COc1ccc(N=C2C(=O)Nc3ccc(C)c(Br)c32)cc1,3.5%,8.49µM*,-3.9%,-6.8%,6.9%,x
CCC(C)NC(=O)CN1C(=O)NC2(CCc3ccccc3C2)C1=O (stereo not given),0.6%,0.0%,-1.4%,0.0%,-0.1%,29.6%
COc1cccc(OCc2cc(C(=O)N3CCN(C(C)=O)CC3)no2)c1,u,u,u,3.16µM*,u,x
COc1cccc(/C=N/Nc2nc(N3CCCC3)nc(N3CCCC3)n2)c1O,-10.1%,u,-2.4%,-0.9%,14.6µM*,-6.5%
Cc1cccc(NC(=O)CCS(=O)(=O)c2cc3c(cc2Cl)NC(=O)CO3)c1,-0.7%,-1.0%,-5.2%,-0.1%,-2.8%,x
COC(=O)c1ccc(CN(c2ccc(C)cc2)S(=O)(=O)c2ccc3c(c2)OCCO3)o1,-0.1%,0.6%,6.4%,-3.3%,20.6µM*,8.2%
Cc1ccc(CNC(=O)CCC(=O)c2cccs2)cc1,-0.1%,-20.2%,-1.4%,1.2%,11.0%,-19.6%
COc1ccc2nc(NC(=O)c3ccc(F)cc3)sc2c1,u,0.849µM*,2.51µM*,1.41µM*,u,x
O=C(N/N=C/c1ccccc1OC(=O)c1ccc2c(c1)OCO2)c1ccccc1,u,u,-0.3%,-7.4%,u,x
Cc1cc(C)nc(N/N=C/c2ccccc2Cl)n1,14.5%,u,22.4%,u,u,x
CCN(C(=O)CSc1nnc2nc(C)cc(C)n12)c1ccccc1,3.6%,-3.0%,-2.0%,1.4%,3.3%,4.5%
O=S1(=O)NC2c3ccccc3CC2O1 (stereo not given),-3.8%,-9.3%,0.5%,-0.1%,3.1%,x
CCOC(=O)c1sc(-n2[nH]c(C)cc2=O)nc1C,1.9%,15.1µM*,11.1%,2.4%,1.7%,-3.3%
CCc1ccc(/C=N/NC(=O)Cc2cccn2C)cc1,15.1%,23.9µM*,u,u,u,x
O=C1Nc2ccccc2C1=Nc1ccc(F)cc1,2.3%,5.5%,2.0%,-2.6%,-0.7%,x
Cc1cc(NC(=O)c2cccs2)ncc1NC(=O)C(C)C,-3.0%,15.1µM*,1.78µM*,2.24µM*,u,x
CCOC(=O)c1[nH]c(C)c(CCC(=O)Nc2ccc(C(C)=O)cc2)c1C,x,4.0%,x,x,x,x
